# Whole data set: some 5,000 sequences, median “log2 normalized fluorescence” near 0.089, cut for the highest 2% near 0.81. The list comes from a sample in which the highest values are over-represented; it also holds similar and randomly drawn sequences.
# Biological target: MYC (p64);MAX (p21), in MYC:MAX (human;human, UniProt P01106-1;P61244-2 1-439;1-151, |)
# Test: protein-binding microarray (anti-MAX antibody); PBM: 15 mM Tris-HCl pH 7.5, 100 mM KCl, 0.075% NP40, 7.5 mM beta-mercaptoethanol, 375 ng/ul BSA, 8 ng/ul poly(dA-dT):(dA-dT), 550 ng complex, 60 min, room tempe; high values mean tight binding
# Details: protein: recombinant;recombinant; tags: 6xHis;6xHis; copies: 1;1; label: 3' end of printed strand (linker) attached to glass slide; dsDNA, one strand shown
# Outline: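 Binding, given as log2 normalized fluorescence, was measured on a custom Agilent glass array. The array bore ~5000 unique 12-nt sequences spotted in triplicate and converted to double strands by primer extension. It was incubated with 550 ng of human His-tagged MYC:MAX or MAX:MAX dimers from E. coli for 60 min at room temperature in Tris-KCl buffer, pH 7.5, with NP40, BSA and poly(dA-dT) competitor, and bound protein was detected with anti-MAX and secondary antibodies and scanned at 543 nm.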
# MYC (p64);MAX (p21), in MYC:MAX, sequence (P01106 16-454, chain 1 of 2): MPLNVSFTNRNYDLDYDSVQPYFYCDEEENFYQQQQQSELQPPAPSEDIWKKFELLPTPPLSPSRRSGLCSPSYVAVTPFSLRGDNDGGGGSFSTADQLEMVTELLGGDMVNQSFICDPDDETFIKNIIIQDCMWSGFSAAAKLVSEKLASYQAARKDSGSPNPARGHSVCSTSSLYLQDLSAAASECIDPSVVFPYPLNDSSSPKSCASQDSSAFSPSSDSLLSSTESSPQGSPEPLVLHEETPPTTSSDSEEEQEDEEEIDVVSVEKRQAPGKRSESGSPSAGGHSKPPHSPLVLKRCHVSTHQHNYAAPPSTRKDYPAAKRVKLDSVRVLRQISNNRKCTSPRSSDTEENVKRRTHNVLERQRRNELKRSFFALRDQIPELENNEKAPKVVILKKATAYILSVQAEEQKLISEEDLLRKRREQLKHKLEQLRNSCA
# MYC (p64);MAX (p21), in MYC:MAX, sequence (P61244 other isoform, or with tags, fused parts or gaps |, chain 2 of 2): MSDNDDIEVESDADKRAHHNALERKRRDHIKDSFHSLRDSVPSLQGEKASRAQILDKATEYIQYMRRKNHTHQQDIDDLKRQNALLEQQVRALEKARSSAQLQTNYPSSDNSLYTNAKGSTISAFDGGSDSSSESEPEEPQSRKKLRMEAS
row,Sequence,binding signal
1,CCGGCTGACACACGGTCTTAATAGCTAAGATTACTATATCGACG,0.354 log2 normalized fluorescence
2,CCGGCTGACGTACGGTATTAATAGCTAAGATTACTATATCGACG,0.112 log2 normalized fluorescence
3,CCGGCTGAGTGATCGTATTAATAGCTAAGATTACTATATCGACG,0.194 log2 normalized fluorescence
4,CCGGCTGAGAGACGGTATTAATAGCTAAGATTACTATATCGACG,-0.00994 log2 normalized fluorescence
5,CCGGCTGACACGTGCAGTTAATAGCTAAGATTACTATATCGACG,0.746 log2 normalized fluorescence
6,CCGGCAATCACGTGGTATTAATAGCTAAGATTACTATATCGACG,0.75 log2 normalized fluorescence
7,CCGGCTATTACGTGGTATTAATAGCTAAGATTACTATATCGACG,0.323 log2 normalized fluorescence
8,CCGGCTTTCACGTGGTATTAATAGCTAAGATTACTATATCGACG,0.847 log2 normalized fluorescence
9,CCGGCTGATGGGCAGTATTAATAGCTAAGATTACTATATCGACG,0.0215 log2 normalized fluorescence
10,CCGGCTGACTGGTCGTATTAATAGCTAAGATTACTATATCGACG,0.229 log2 normalized fluorescence
11,CCGGCTGGCACGTGGTGTTAATAGCTAAGATTACTATATCGACG,0.954 log2 normalized fluorescence
12,CCGGCTGATACGTGGTATTAATAGCTAAGATTACTATATCGACG,0.341 log2 normalized fluorescence
13,CCGGCCGACACGTTGTTTTAATAGCTAAGATTACTATATCGACG,0.661 log2 normalized fluorescence
14,CCGGCTGAGCCAATGTATTAATAGCTAAGATTACTATATCGACG,0.00395 log2 normalized fluorescence
15,CCGGCCGTCACGTGGTTTTAATAGCTAAGATTACTATATCGACG,0.74 log2 normalized fluorescence
16,CCGGCTGAGCACACGTATTAATAGCTAAGATTACTATATCGACG,0.338 log2 normalized fluorescence
17,CCGGCTAGCACGTGGTATTAATAGCTAAGATTACTATATCGACG,0.917 log2 normalized fluorescence
18,CCGGCGTTCACGTGGTATTAATAGCTAAGATTACTATATCGACG,0.664 log2 normalized fluorescence
19,CCGGCCTACACGTGGTGTTAATAGCTAAGATTACTATATCGACG,0.779 log2 normalized fluorescence
20,CCGGCTGACACGTGTGGTTAATAGCTAAGATTACTATATCGACG,0.792 log2 normalized fluorescence
21,CCGGCTGACCCGTGGTCTTAATAGCTAAGATTACTATATCGACG,0.399 log2 normalized fluorescence
22,CCGGCCGACGCGTGGTATTAATAGCTAAGATTACTATATCGACG,0.626 log2 normalized fluorescence
23,CCGGCCGCCACGTGGTATTAATAGCTAAGATTACTATATCGACG,0.88 log2 normalized fluorescence
24,CCGGCTGACGGCAGGTATTAATAGCTAAGATTACTATATCGACG,-0.00507 log2 normalized fluorescence
25,CCGGCCGACACGCGGTTTTAATAGCTAAGATTACTATATCGACG,0.82 log2 normalized fluorescence
26,CCGGCTGACACGTGATTTTAATAGCTAAGATTACTATATCGACG,0.626 log2 normalized fluorescence
27,CCGGCTGAAACCAAGTATTAATAGCTAAGATTACTATATCGACG,0.0737 log2 normalized fluorescence
28,CCGGCCAACACGTGGTATTAATAGCTAAGATTACTATATCGACG,0.937 log2 normalized fluorescence
29,CCGGCTGACACGTGGACTTAATAGCTAAGATTACTATATCGACG,0.734 log2 normalized fluorescence
30,CCGGCTGACACGTGTTATTAATAGCTAAGATTACTATATCGACG,0.722 log2 normalized fluorescence

# Source: publication PMC5515408, “Sequence-specific DNA binding by MYC/MAX to low-affinity non-E-box motifs”
